Beta2AR agonist: activates human beta-2 adrenergic receptor causing internalization; P07550; Am2.2-beta2AR cells, FAP receptor internalization, flow cytometry; response, % (concentration not given with the values); 340,000 compounds, 0.43% hits;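 active = response above a set limit, near 3 SD of response in nonfluorescent compounds, cut at about 42% in these data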
Target sequence (P07550 whole entry, looked up): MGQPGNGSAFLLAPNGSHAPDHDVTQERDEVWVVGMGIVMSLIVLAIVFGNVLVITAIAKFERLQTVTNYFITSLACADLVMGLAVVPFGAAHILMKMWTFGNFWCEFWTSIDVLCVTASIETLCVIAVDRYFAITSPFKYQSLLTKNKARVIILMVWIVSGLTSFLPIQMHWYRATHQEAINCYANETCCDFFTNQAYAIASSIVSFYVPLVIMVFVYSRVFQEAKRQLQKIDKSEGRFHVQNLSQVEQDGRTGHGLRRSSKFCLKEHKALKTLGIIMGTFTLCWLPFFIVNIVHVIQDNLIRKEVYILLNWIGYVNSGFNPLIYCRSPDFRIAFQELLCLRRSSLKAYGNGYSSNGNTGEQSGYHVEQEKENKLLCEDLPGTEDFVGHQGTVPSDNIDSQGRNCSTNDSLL
MITF TRPM1 inh: MITF TRPM1 promoter inhibition in SK-MEL-5 cells; inhibition, % at 12.5 µM; AID 488899; SK-MEL-5 TRPM1 promoter luciferase, 24 h; 330,000 compounds, 0.83% hits;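 active = mean inhibition across replicates of 60% or more, whatever share of single replicates reaches that level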
CF NFkB block: blocks PAF-induced NF-kB reporter in cystic fibrosis cells. KKLEB NF-kB-GFP reporter, GFP fluorescence overnight. inhibition, % at 5 µM. 360,000 compounds, 0.86% hits. AID 588850;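 active = at least 50% inhibition at 5 µM, scaled per plate between neutral and stimulator controls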;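 also: PAF is a Pseudomonas aeruginosa culture filtrate used as stimulus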
Peg3 prom inh-1: reduces Peg3 promoter-driven luciferase expression in HeLa. HeLa PEG-Prom luciferase reporter, luminescence, overnight. inhibition, % at 20 µM. 360,000 compounds, 1.7% hits;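 active = inhibition of at least 50% at 20 µM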
HIF-2a block: HIF-2a inhibition | 786-0 RCC cells HIF-2a reporter, luciferase luminescence, overnight | inhibition, % at 18.8 µM | 360,000 compounds, 0.72% hits | AID 624352;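 active = inhibition of the luminescence signal of 40% or more relative to plate controls, in a single-dose primary screen at 18.75 µM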
KKLEB cytotox: counter-screen for CF NF-kB inhibitors: cytotoxicity; 360,000 compounds, 0.36% hits; activity change (cytotoxicity), % at 5 µM; KKLEB CF airway cells viability, ATPlite luminescence, overnight; hits give low values; cells stimulated with P. aeruginosa culture filtrate;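 active = corrected activity change at or below -50% at 5 µM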
Peg3 prom inh-2: confirmation of Peg3 promoter inhibitors; HeLa PEG-Prom luciferase reporter, luminescence, overnight; 1,300 compounds, 84% hits; inhibition, % at 20 µM; shares compounds with Peg3 prom inh-1; AID 602417;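 active = at 20 µM dose, 40% or more inhibition averaged across four replicates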
A number is an active result; 0 = inactive; - = not tested or not shown; ! = not confirmed by another sample. This is a sample that favours compounds with a hit; in the whole collection about 2.8% have one here.

SMILES	Beta2AR agonist	MITF TRPM1 inh	CF NFkB block	Peg3 prom inh-1	HIF-2a block	KKLEB cytotox	Peg3 prom inh-2
C[C@H]1CN([C@@H](C)CO)S(=O)(=O)c2ccc(C#CC3CC3)cc2O[C@@H]1CN(C)S(C)(=O)=O	-	-	0	0	0	0	-
CCCCNC(=O)C1(C)CCN1Cc1cccc2c(OC)cc(C(=O)OCC)cc12 (stereo not drawn)	-	-	0	57	0	0	0
NCCc1c(-c2ccccc2)n(-c2ccccc2)c2ccccc12	0	0	0	106.8	0	0	99.3
O=C(N/N=C\c1c(O)ccc2ccccc12)c1cncc(Br)c1	0	0	0	65	0	0	60
c1ccc(C[C@H]2CNCCN2CCCCC2CCCCC2)cc1	0	-	0	105	0	0	98
C[C@@H]1CCCCO[C@@H](CN(C)C(=O)Cc2ccccc2)[C@@H](C)CN([C@H](C)CO)C(=O)c2cc(N(C)C)ccc2O1	-	-	0	0	0	0	-
COc1ccc(S(=O)(=O)N(C)C[C@H]2Oc3ccc(NC(=O)Nc4ccc(C(F)(F)F)cc4)cc3C(=O)N([C@H](C)CO)C[C@@H]2C)cc1	0	0	0	0	0	0	-
COc1ccccc1CN(C)C(=O)c1cc(-c2cccs2)nc2ccccc12	0	0	0	69.0	0	0	81.2
CC(C)(C)C1CCc2sc(-c3nnc(CCl)o3)cc2C1 (stereo not drawn)	0	0	0	0	0	0	-
CC(/C=C/c1ccccc1)=N/NC(=O)c1cc([N+](=O)[O-])cc([N+](=O)[O-])c1	0	0	0	51	0	0	51
CCOC(=O)N1CCN(S(=O)(=O)c2ccc(C(=O)Nc3nc4ccc(F)cc4s3)cc2)CC1	0	0	0	55	0	0	0
CCOc1ccc(-c2ccc(SCC(=O)Nc3nnc(CC)s3)nn2)cc1	0	0	0	0	0	0	-
O=C(Nc1ccc(Cl)cc1)c1csc([C@@H]2C[C@H](O)[C@@H](CO)O2)n1	-	-	0	0	0	0	-
CN(C)CCCNc1ncnc2oc(-c3ccccc3)c(-c3ccccc3)c12	0	0	0	97	0	0	97
CCOC(=O)c1c(CSC(=N)N)n(-c2ccc(Br)cc2)c2cc(Br)c(OC(C)=O)cc12	0	0	0	0	0	0	-
CCOC(=O)c1sc2nc(CSc3ccccc3)nc(N3CCCN(C)CC3)c2c1C	0	0	0	65	0	0	94
CCOC(=O)c1cc2c(c(-c3cccc(C#Cc4ccc(OC)c(OC)c4)c3)n1)[C@@H](CCO)N(S(=O)C(C)(C)C)C2 (stereo partly drawn)	-	-	0	0	0	0	-
O=C(CSc1nnc2c(n1)[nH]c1ccccc12)N1CCCCC1	0	0	0	0	0	0	-
COc1ccc(C(NC(=O)C(C)C)c2ccc3cccnc3c2O)cc1 (stereo not drawn)	0	76	0	61	0	0	66
COCC(=O)N1CCC2CC1c1cc(Cl)ccc12 (stereo not drawn)	0	0	0	0	0	0	-
CN(C)CC1CCC/C(=C/c2ccc(Cl)cc2)C1=O (stereo not drawn)	0	81	0	96	0	0	98
Cc1cc(NC(c2ccc(Cl)cc2)c2ccc3cccnc3c2O)no1 (stereo not drawn)	0	78	0	53	0	0	63
CN1CCN(CC(=O)Nc2nc3c(s2)CCCC3)CC1	0	0	0	0	0	0	-
CSc1ncc(Cl)c(C(=O)Nc2ccc(C)c(C)c2)n1	0	0	0	0	0	0	-
COc1cccc(CNC(=S)Nc2ccc3c(c2)c(=O)n(C)n3Cc2ccc(F)cc2)c1	-	-	0	0	0	0	-
SMILES	Beta2AR agonist	MITF TRPM1 inh	CF NFkB block	Peg3 prom inh-1	HIF-2a block	KKLEB cytotox	Peg3 prom inh-2
Cc1ccc(S(=O)(=O)N2[C@@H](CO)CO[C@H]2CC(=O)OCc2ccccc2)cc1	-	-	-	-	0	-	-
CCCCC(=O)NC(c1ccc(OC)cc1)c1ccc2cccnc2c1O (stereo not drawn)	-	-	0	52	0	0	69
CN1CCC(NC(=O)c2cc(-c3cccc(Br)c3)nc3ccccc23)CC1	0	0	0	105	0	0	79
C[C@@H]1CN([C@H](C)CO)C(=O)CCCn2nncc2CO[C@@H]1CN(C)S(=O)(=O)c1ccc(F)cc1	-	-	0	0	0	0	-
COc1ccc(OC)c(-c2csc(NC(=O)Cn3[nH]c(=O)c4ccccc4c3=O)n2)c1	0	0	0	55	0	0	0
CC1=C(C(=O)N(C)C)CC(CC(=O)NCCc2ccccn2)C(=O)N1Cc1ccccc1 (stereo not drawn)	-	-	0	0	0	0	-
COc1ccc(-c2cc(C(=O)N3CCN(c4ccccc4F)CC3)c3ccccc3n2)c(OC)c1	0	0	0	51	0	0	52
CC(=O)c1ccc(Nc2nc(C(N)Cc3ccc(Cl)cc3)cs2)cc1 (stereo not drawn)	-	-	0	56	0	0	72
O=C(O)c1cccc(COc2ccc(CO)cc2Cl)c1	0	105	0	100	89	0	88
COc1ccc(NC(=O)C2C(c3ccc4c(c3)OCO4)=Nc3ccccc3N2C(C)=O)cc1 (stereo not drawn)	-	-	-	-	0	-	-
C[C@@H]1CN([C@@H](C)CO)S(=O)(=O)c2ccc(Br)cc2O[C@@H]1CN(C)C(=O)c1ccncc1	-	-	0	0	0	0	-
CCOC(=O)[C@]12CCC=C1N(Cc1ccc(Cl)cc1Cl)C(=O)[C@H](CC(=O)N1CCSCC1)C2	-	-	-	-	0	-	-
CN(C)C=NC(=O)c1[nH]c2ccc(Cl)cc2c1-c1ccccc1	49	0	0	72	0	0	81
CC1(C(=O)Nc2ccc3c(c2)OCCO3)CCN1C(=O)Cc1ccc(-c2ccccc2)cc1 (stereo not drawn)	-	-	0	0	0	0	-
CC(C)C#Cc1cnc2c(c1)C(=O)N([C@@H](C)CO)C[C@@H](C)[C@H](CN(C)Cc1cccc(F)c1)O2	-	-	0	0	0	0	-
C[C@@H]1CN([C@@H](C)CO)S(=O)(=O)c2ccc(Br)cc2O[C@H]1CN(C)C(=O)C1CCOCC1	-	-	0	0	0	0	-
CC(C)=CCSc1nnc([C@@H](NC(=O)OC(C)(C)C)C(C)C)o1	0	0	0	0	0	0	-
COc1cc(/C=C/C(=O)CC(=O)/C=C/c2ccc(O)c(OC)c2)ccc1O	0	0	0	64	0	0	0
COC(CNC(=O)c1ccc2c3c(onc13)-c1ccccc1C2=O)OC	48	80	0	102	0	0	99
CC(=O)c1ccc(NC(=O)c2ccc([N+](=O)[O-])o2)cc1	0	0	0	0	0	0	-
